Source: PubChem
CBFb-RUNX1 inh = qHTS Assay for Compounds Blocking the Interaction Between CBF-beta and RUNX1 for the Treatment of Acute Myeloid Leukemia; Runt-related transcription factor 1 (Homo sapiens) + Core-binding factor subunit beta …; AlphaScreen CBFb-His/RUNX1-biotin binding, biochemical; Potency, µM (top dose mostly 59.8 µM), for inactives: top-dose activity, negative = inhibition, usual class: inhibitors; 230,000 tested, under 10 active; AID 1477, 2009; also: % of control where 0% means no effect
Target sequence (Q01196 whole entry, looked up): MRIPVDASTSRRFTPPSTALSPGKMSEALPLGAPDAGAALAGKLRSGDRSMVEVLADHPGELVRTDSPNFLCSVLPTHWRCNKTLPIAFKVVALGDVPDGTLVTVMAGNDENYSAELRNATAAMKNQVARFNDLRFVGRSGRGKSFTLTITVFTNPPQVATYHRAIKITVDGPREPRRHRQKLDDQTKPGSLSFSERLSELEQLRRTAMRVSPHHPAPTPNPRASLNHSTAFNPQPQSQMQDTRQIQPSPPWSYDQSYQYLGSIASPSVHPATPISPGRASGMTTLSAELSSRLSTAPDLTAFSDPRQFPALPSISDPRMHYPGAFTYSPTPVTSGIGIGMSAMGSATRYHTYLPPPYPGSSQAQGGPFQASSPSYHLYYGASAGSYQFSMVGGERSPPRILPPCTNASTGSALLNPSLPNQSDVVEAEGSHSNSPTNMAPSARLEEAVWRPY
Target sequence (Q13951 whole entry, looked up): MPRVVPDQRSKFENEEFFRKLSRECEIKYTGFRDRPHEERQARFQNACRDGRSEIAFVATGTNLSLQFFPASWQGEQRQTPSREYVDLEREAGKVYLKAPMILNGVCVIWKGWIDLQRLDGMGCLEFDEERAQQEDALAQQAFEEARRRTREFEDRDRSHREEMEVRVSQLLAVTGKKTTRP
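CBF-beta (His) and RUNX1 (biotin), 30 nM each; 20 min preassociation; + compound, 15 min; + beads 50 ng each (Ni, streptavidin), 90 min; RT; AlphaScreen read.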
TRHR agonist-1 = qHTS for Small Molecule Agonists and Allosteric Enhancers of Human TRH Receptor: Primary Screen for Agonists | Thyrotropin-releasing hormone receptor (Homo sapiens), P34981 | TRHR cells, calcium flux fluo-8, FDSS agonist mode | activation, % at 2 µM | actives 0.18% (n = 360,000) | AID 493084, 2011; in the data active = activation above about 30%; also: 0% is about no effect
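Read-out: compound-evoked intracellular calcium rise in TRHR cells, fluo-8 dye, kinetic FDSS fluorescence at 1 s/cycle following a 10-cycle baseline. Cells cultured overnight before dye loading (30 min–1.5 h, RT).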
TRHR enhancer-1 = qHTS for Small Molecule Agonists and Allosteric Enhancers of Human TRH Receptor: Primary Screen for Enhancers | Thyrotropin-releasing hormone receptor (Homo sapiens), P34981 | TRHR cells, fluo-8 calcium fluorescence, EC20 TRH enhancement | enhancement, % at 2 µM | actives 0.66% (n = 360,000); in the data active = enhancement above about 30%; also: 0% is about no effect
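Enhancer read-out: after compound pinning and an initial kinetic agonist-mode read, an EC20 of TRH (10 nM final) was injected and fluo-8 calcium signal (Ex 480/Em 530) followed at 1 s/cycle for 100 cycles in TRHR-expressing cells.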
IL-2 act = qHTS of IL-2 Activators; IL-2 activation reporter assay, cell-based qHTS; stimulated with anti-CD3/CD4/CD28 beads; in transgenic mouse T cells; activation, % (series mostly up to about 46 µM); actives 0.065% (n = 360,000); in the data active = activation above about 50%; inconclusive = mostly about 30% to 49%; also: 0% is about no effect
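Using fluorescent plate cytometry, EGFP and DsRed are detected in transgenic mouse T cells stimulated 18 h at 37 degrees C with antibody-coated beads after 60 min compound pretreatment.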
Epigenetic derep = Quantitative High-Throughput Screen for Regulators of Epigenetic Control | murine LDR cells, GFP reporter derepression, 30 h | actives 0.2% (n = 280,000) | AID 1865, 2009 | Potency, µM (highest dose often 53.9 µM), for inactives: at the highest dose GFP activation, hits mostly activators; also: potency is read from the fitted curve at half-maximal effect; % of control where 0% means no effect; nearly all actives have a fitted effect of over 60% in size
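Reporter derepression read as number of fluorescent GFP-positive objects, 20-120 um in size, counted by laser-scanning cytometer. Mouse LDR line with an epigenetically silenced CMV-GFP locus; compound incubation 30 h, 37 C.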
MBNL1 CUG block = qHTS Assay for Inhibitors of MBNL1-poly(CUG) RNA binding | Muscleblind-like protein 1 (Homo sapiens), Q9NR56 | TR-FRET MBNL1-His/biotin-(CUG)12 binding, 665/545 ratio | Potency, µM (highest dose often 57.5 µM), for the others: at the top dose activity change, negative = inhibition, hits mostly inhibitors | actives 0.036% (n = 280,000) | AID 2675, 2010; active = well fitted inhibition curve with a large enough effect in the signal ratio, with a control signal flat, not every such curve was filed as active; inconclusive = small, poorly fitted or top-dose-only effect, or effect the other way, or a change in a side signal; inactive = no such curve, though single readings can be large or run the other way; the % refers to the signal ratio; also: potency is read from the fitted curve at half-maximal effect; % is scaled to controls: 0 for no effect and ±100 for the full control effect
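TR-FRET between His-tagged MBNL1 and biotin-(CUG)12 RNA, detected with Tb anti-His antibody (0.055 ng/ul) and streptavidin-XL665 (5 nM), 60 min at room temperature. Compounds titrated 92 nM to 58 uM; 665/545 nm ratio normalized to buffer and complex controls.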
TRHR enhancer-2 = qHTS for Small Molecule Agonists and Allosteric Enhancers of Human TRH Receptor: Confirmation Screen for Enhancers; shares compounds with TRHR enhancer-1; TRH receptor cell assay, enhancer confirmation qHTS; activity change, negative = inhibition, % at 46.1 µM; 970 tested, under 10 active;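 also: compound effect scored on response to added TRH at EC20 of 10 nM; 0% is about no effect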
TRHR agonist-2 = qHTS for Small Molecule Agonists and Allosteric Enhancers of Human TRH Receptor: Confirmation Screen for Agonists. shares compounds with TRHR enhancer-1. TRHR-expressing cells, agonist activation read-out. actives 8% (n = 970). AID 493078, 2011. Potency, µM (doses to about 46.1 µM), without a hit: top-dose activation, hits mostly activators; also: potency is read from the fitted curve at half-maximal effect; 0% is about no effect; nearly all actives have a fitted effect of over 75% in size
An asterisk follows results filed as active; ? = inconclusive; / = no result shown; [ ] = remark or other dose. A selection: hits, their analogues and other compounds. The true share with any hit is near 0.88%. Unless noted, calls follow the shape of the dose curve; as a rule, active = well fitted curve in the direction sought with a large enough effect; inconclusive = small, poorly fitted or top-dose-only effect, or another doubt; inactive = no such curve, though single readings can be large; an effect the other way counts as inactive or inconclusive.

SMILES	CBFb-RUNX1 inh	TRHR agonist-1	TRHR enhancer-1	IL-2 act	Epigenetic derep	MBNL1 CUG block	TRHR enhancer-2	TRHR agonist-2
CCc1ccc(S(=O)(=O)c2nnn3c2nc(NCCC(C)C)c2cc(Cl)ccc23)cc1	/	0	4	/	2%	/	/	/
N#Cc1cc(C(=O)c2ccccc2O)cn(-c2ccc(Cl)cc2)c1=O	5%	19	0	4	-2%	?	/	/
COc1cccc(CN(C(=O)COc2ccc(Cl)c(C)c2)C2CCS(=O)(=O)C2)c1 (stereo unspecified)	/	0	-4	/	0%	/	/	/
O=C(Nc1ccc(CN2CCOCC2)cc1)c1ccc(F)cc1	/	-1	56*	1	/	-1%	8	-1%
COc1cc(C2C(C#N)=C(N)Oc3cc(N(C)C)ccc32)cc2c1OCO2 (stereo unspecified)	-11%	45*	2	-2	7%	-8%	3	?
Cc1ccccc1OCc1nc2c3cnn(-c4cccc(F)c4)c3ncn2n1	/	0	1	/	2%	/	/	/
CC(C)CC(=O)c1c[nH]c(C(=O)NCc2cccs2)c1	6%	-1	44*	-1	-1%	-5%	5	0%
CCOc1cccc(NC(=O)C2CC(=O)NC(=Nc3ccccc3)S2)c1 (stereo unspecified)	10%	0	84*	0	-2%	-7%	0	2%
COc1ccc(NC(=O)CN(C)C(=O)c2cccc3ccccc23)cc1	/	0	0	-2	/	/	/	/
COc1cc(/C=C2\SC(=S)N(Nc3ccccc3)C2=O)ccc1O	-4%	35*	-6	0	0%	/	2	16µM*
Cc1ccc(S(=O)(=O)/N=C2\C=C(Nc3cccc(C(=O)O)c3)C(=O)c3ccccc32)cc1	/	0	0	-4	/	?	/	/
Cc1ccccc1Nc1nc(N)nc(COC(=O)CC2CC3CCC2C3)n1 (stereo unspecified)	4%	-1	51*	0	2%	3%	0	1%
COc1ccccc1/C=N/OCc1cc(C(C)=O)ccc1OC	/	0	56*	0	/	1%	-5	3%
CCc1nnc(NC(=O)C2CCN(c3ncnc4sc(C)c(C)c34)CC2)s1	/	0	42*	0	/	/	3	5%
CCOC(=O)c1c(C)n(-c2ccccc2)c2ccc(O)cc12	1%	-1	46*	-1	-1%	7%	-4	2%
COc1ccc(N2C(=O)CC(Sc3nc(C)cc(C)c3C#N)C2=O)cc1 (stereo unspecified)	0%	0	41*	2	-2%	18%	-4	1%
O=C(NNC(=O)c1n[nH]c2ccccc12)c1ccccc1	/	0	49*	0	/	/	?	7%
O=C(N/N=C/c1coc2ccccc2c1=O)c1cccc([N+](=O)[O-])c1	-5%	0	61*	-1	-2%	?	?	3%
Cc1ccc(S(=O)(=O)/N=C2\C=C(Nc3cccc(C(=O)O)c3)C(=O)c3ccccc32)c(C)c1	/	-2	61*	-4	/	?	-12	3%
CC(=O)c1c(C)[nH]c(C(=O)COC(=O)COc2ccccc2F)c1C	/	-1	52*	1	/	/	-1	0%
COC(=O)c1ccc(CSc2nc3ccc(S(=O)(=O)N4CCOCC4)cc3[nH]2)cc1	8%	1	3	-2	1%	4%	/	/
CCCCCCNC(=O)C(C#N)c1nc2ccccc2nc1N1CCCC1 (stereo unspecified)	2%	2	2	?	9%	2%	/	/
O=C(Nc1ccc(Nc2ccccc2)cc1)c1cc([N+](=O)[O-])ccc1Cl	/	0	4	1	/	?	/	/
CNC(=O)CSc1nc2cccnc2n1C1CCCCC1	/	0	0	-1	/	3%	/	/
NC(=O)[C@@H]1CCCN1C(=O)[C@@H](Cc1cnc[nH]1)NC(=O)[C@@H]1CCC(=O)N1	/	85*	-12	0	/	/	-25	0.015µM*
SMILES	CBFb-RUNX1 inh	TRHR agonist-1	TRHR enhancer-1	IL-2 act	Epigenetic derep	MBNL1 CUG block	TRHR enhancer-2	TRHR agonist-2
COc1ccc(N2C(=O)C(CN3CCN(C)CC3)C2c2ccccc2)cc1 (stereo unspecified)	0%	1	67*	0	-1%[10.1 µM]	5%	6	4%
Cc1ccc(C(=O)N2CCc3cc(CNC(=O)CSc4ccccc4)ccc32)cc1	/	0	-3	/	0%	/	/	/
O=C(NNC(=O)c1ccc(Br)o1)c1ccc(NS(=O)(=O)c2cccs2)cc1	/	/	/	-4	/	/	/	/
CNC(=O)C(=O)Nc1c(C)cc(C)cc1C	3%	-1	41*	1	-1%	-6%	1	6%
Cc1ccc(CNC(=O)C2CCN(c3nc4ccc(C)cc4[nH]3)CC2)cc1	/	-1	-7	/	14%	/	/	/
O=[N+]([O-])c1ccc(/C=C/C2=NN(c3ccccc3)C(c3ccco3)C2)o1 (stereo unspecified)	?	40*	-9	-7	13µM*	33%	-5	?
CCCCCN1C=CC=C/C1=C\C=C(C#N)C#N	-1%	31*	-2	-3	-2%	?	-4	21µM*
COc1ccc(CNC(C)C2COc3ccccc3O2)c(OC)c1 (stereo unspecified)	11%	0	0	-1	-2%	-9%	/	/
CCc1ccc2occ(CC(=O)Nc3ccc(C)c(C)c3)c2c1	/	-1	63*	/	-2%	/	-5	6%
CN(C)C=Nc1nonc1-c1ccccc1	1%	0	-1	0	2%	-2%	/	/
